A selection: hits, their analogues and other compounds. The true share with any hit is near 3.3%.
Autofluor counter = compound fluorescence in toxin protease inhibitor counterscreen; compound autofluorescence counterscreen, microsphere flow cytometry; stronger effect = higher value; fluorescence intensity (test concentration not listed); 3.1% of 360,000 active; in the data active = fluorescence intensity above about 16000; inconclusive = no clear call, values can overlap the other calls
BoNT F protease = BoNT/F light chain protease inhibitors, primary screen, biochemical, flow cytometry, MLPCN library. inhibition, % at 10 µM. Botulinum neurotoxin type F light chain protease (Clostridium botulinum). 0.22% of 360,000 active. Multiplex microsphere protease cleavage assay; in the data active = inhibition above about 35%, passing the limit was not always enough; inconclusive = no clear call, values can overlap the other calls; also: plate controls were buffer without enzyme for full effect and enzyme alone for no effect
Anthrax LF inh2 = Bacillus anthracis LF protease inhibitors, primary screen, biochemical, multiplex microsphere, MLPCN library; Lethal factor (Bacillus anthracis), P15917; multiplex microsphere protease cleavage assay; inhibition, % at 10 µM; 0.12% of 360,000 active; AID 588501, 2011; also: plate controls were buffer without enzyme for full effect and enzyme alone for no effect
SSB-PriA inh = inhibitors of Klebsiella pneumoniae PriA binding to SSB C-terminal tail, primary screen, biochemical, AlphaScreen; PriA–SSB C-terminal tail interaction (Klebsiella pneumoniae); AlphaScreen SSBct-PriA binding, biotinylated peptide; inhibition, % at 33 µM; 0.6% of 430,000 active; AID 1272365, 2023; in the data active = inhibition mostly above about 37%, no sharp cut-off; inactive = mostly below about 20%;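 also: plate controls were negative control peptide for no effect and reference peptide for full effect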
MazF activator = activators of E. coli MazEF toxin-antitoxin RNase, primary screen, biochemical, fluorescence, uHTS; Endoribonuclease toxin MazF (Escherichia coli (strain K12)), P0AE70; 0.32% of 350,000 active; AID 504720, 2011; FAM/BHQ RNA-DNA oligo cleavage fluorescence, 5 h; activation, % at 20 µM; in the data active = activation above about 50%
Target sequence (P0AE70 whole entry, looked up): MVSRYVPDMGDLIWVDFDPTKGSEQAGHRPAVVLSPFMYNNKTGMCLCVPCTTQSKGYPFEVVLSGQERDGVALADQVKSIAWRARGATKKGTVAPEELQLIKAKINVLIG
BoNT-A LC inh2 = BoNT/A light chain protease inhibitors, primary screen, biochemical, flow cytometry, MLPCN library; Botulinum neurotoxin type A light chain protease (Clostridium botulinum A str. ATCC 3502); multiplex microsphere protease substrate cleavage; inhibition, % at 10 µM; 0.17% of 360,000 active; also: plate controls were buffer without enzyme for full effect and enzyme alone for no effect
* = called active by the depositor; ? = inconclusive; / = no result shown; + = active, no number. Rule as the data show it, unless noted: active = inhibition above about 30%; inconclusive = no clear call, values can overlap the other calls; inactive = below that.

SMILES	Autofluor counter	BoNT F protease	Anthrax LF inh2	SSB-PriA inh	MazF activator	BoNT-A LC inh2
CC(C)(C)c1ccc(Cn2ccc(-c3ccc4c(c3)OCO4)n2)cc1	19826*	-1	-4	-4	-14	1
COc1cc([N+](=O)[O-])ccc1-c1ccc(/C=N\n2cnnc2)o1	4009	-2	-2	/	154*	13
COc1ccc(-c2onc3ccc(C(=O)/C=C/N(C)C)cc23)cc1	9723	45*	-10	1	-6	1
O=C(NC1CCCCC1)C(Cc1ccccc1)N1C(=O)C2C3CCC(C3)C2C1=O (centres undefined)	4201	2	3	-2	0	0
CCCc1cc(=O)[nH]c(SCc2cc(OC)cc(OC)c2)n1	/	/	/	3	/	/
C=CCn1c(SCC(=O)c2ccc(Br)cc2)nnc1C(CC(C)C)NC(=O)c1cccs1 (centres undefined)	22563*	-3	-1	-24	9	?
CC1(C)CC(=O)c2c(nc3sc(C(=O)Nc4ccccc4F)c(N)c3c2-c2ccccc2)C1	/	/	/	-15	/	/
O=c1oc2ccccc2cc1-c1nc(-c2cccs2)cs1	8352	32	41*	-49	141*	58*
CC(=O)c1ccc(NC(=O)CSC(C)C)cc1	22011*	2	0	-17	5	0
CN1CCN(c2ccc([N+](=O)[O-])c(N/N=C3\CN4CCC3CC4)c2)CC1	20912*	-4	-2	/	-3	-1
N#Cc1cc2c(nc1SCC(=O)O)CCCCC2	4649	-6	-4	-14	-2	0
CCn1nc(C(=O)N(CCN2CCOCC2)c2nc3ccc(OC)cc3s2)cc1C	/	/	/	-7	/	/
O=C(CSc1ccc(-c2ccccn2)nn1)Nc1ccccc1F	/	/	/	84*	/	/
COc1ccc(NCc2ccc(OC)c(Cn3ccnc3)c2)c(OC)c1	3425	-28	-16	73*	2	1
CC1CC(C)CN(C(=O)c2ccc3c(=O)n(Cc4ccc5c(c4)OCO5)c(=S)[nH]c3c2)C1 (centres undefined)	?	11	-12	9	3	3
Cc1cccc(Nc2nc(-c3ccccn3)cs2)n1	10704	-18	-1	95*	-9	-3
C=CCOc1ccc(C2c3c(oc4ccccc4c3=O)C(=O)N2CCCN2CCOCC2)cc1 (centres undefined)	7696	3	-7	-7	11	0
Cc1ccc(NC(=O)CCC(=O)OCC(F)(F)C(F)F)cc1	21194*	2	-2	-2	-6	?
O=C(Nc1cnc2sccn2c1=O)c1ccc(Cl)cc1Cl	22211*	2	0	-8	23	0
COc1cccc(C2Nc3ccccc3NC3=C2C(=O)CC(C)(C)C3)c1OC (centres undefined)	3940	?	-8	5	5	-4
COc1ccc(Nc2nc(NN)nc(Nc3ccc(OC)cc3)n2)cc1	2763	-56	-13	100*	16	-2
CN(C)c1ccc(N=Nc2cccc(F)c2)cc1	4635	-5	-2	32	-8	-2
Cc1cccc(NC(=O)C(=O)Nc2nc3ccccc3s2)c1C	/	/	/	3	/	/
COc1ccccc1CN1C(=O)CN(C2CCCC2)C(=O)C1c1ccc(F)cc1 (centres undefined)	16593*	-1	-9	-10	-8	?
CSc1nc(C)cc(OCCNS(=O)(=O)c2ccc(C)cc2)n1	17261*	-7	-7	-4	-3	-6
SMILES	Autofluor counter	BoNT F protease	Anthrax LF inh2	SSB-PriA inh	MazF activator	BoNT-A LC inh2
CC(C)(C)CC(=O)N1CCN(c2ccc(-c3ccncc3)nn2)CC1	/	/	/	-8	/	/
Cc1c(Cl)cccc1S(=O)(=O)N1CCCSC[C@@H]1CN(C)C	/	/	/	-20	/	/
O=C(NCCc1ccc(Cl)cc1)c1ncn[nH]1	4133	-21	-2	2	0	-1
O=C(CCSc1ccc(Cl)cc1)Nc1nnc(-c2cccs2)o1	/	/	/	-30	/	/
COc1ccc(/C=C/c2nc3sc4c(c3c(=O)o2)CCC4)cc1	3008	14	4	-6	+	4
c1cncc(Nc2nc(-c3ccncc3)cs2)c1	18714*	-1	0	-2	0	3
O=S(=O)(NCCOc1ccccc1)c1cccc(Cl)c1Cl	/	/	/	-28	/	/
Cc1cccc(OCCCC(=O)NCc2ccco2)c1	17050*	-1	1	-11	-15	?

High-throughput results: PubChem BioAssay, several laboratories
